For assay [1], the system named is Zika virus NS2B-NS3 protease (linked construct). Briefly: Primary screen NINDS Rhodamine qHTS for Zika virus inhibitors (AID 1347160). Note: nearly all actives have a fitted effect of over 55% in size. Note: potency is the fitted concentration of half-maximal effect. In a few lines: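 Percent inhibition, normalized to uninhibited and enzyme-free controls, is fitted to a 4-parameter Hill equation. Fluorescence change comes from a 15-min cleavage of 1.5 microM bis-peptide Rhodamine110 substrate by 25 nM linked NS2B-NS3 at room temperature.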
In general terms: Quantitative high-throughput screening tests each substance at several concentrations.

The target in assay [2] is Luciferin 4-monooxygenase (Photinus pyralis) (UniProt P08659). Briefly: Primary firefly luciferase (FLuc) qHTS assay for identification of artifact compounds. (AID 1845220). Note: nearly all actives have a fitted effect of over 60% in size. In a few lines:
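Cell-free, 1536-well qHTS. Buffer pH 7.6 with 0.01% Tween-20 and 0.05% BSA; 10 uM D-luciferin, 10 uM ATP; 10 nM P. pyralis luciferase; luminescence after 5 min.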

The nature of assay [3]: Primary fluorescence-based thiol-reactive (MSTI) qHTS assay for identification of artifact compounds. (AID 1845221).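 Note: thiol-reactive compounds lower the probe fluorescence signal; nearly all actives have a fitted effect of over 65% in size.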 Summed up:
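Curve-fitted percent inhibition (4-parameter Hill) derived from fluorescence, Ex 525/Em 598 nm, scaled with Acetyl-MSTI and MSTI; 1 h incubation at room temperature.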

Assay [4] relates to Nanoluciferase (engineered Oplophorus gracilirostris luciferase). Briefly: Primary Nanoluciferase (NLuc) qHTS assay for identification of artifact compounds. (AID 1845222). In a few lines: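 Compounds are pinned into diluted (1:55) conditioned medium of NLuc-expressing S16 cells and held 15 min at room temperature protected from light. Nano-Glo substrate follows, and luminescence is read 5 min later.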

Assay [5] deals with CASKI. Briefly: Primary qHTS to identify gynecologic anti-cancer compounds using libraries of approved drugs and bioactive compounds (AID 1345084). Note: nearly all actives have a fitted effect of over 55% in size. Note: potency is the fitted concentration of half-maximal effect. As to conditions: Gynecologic cancer cell panel viability, ATPlite luminescence, 48 h; series mostly up to 57.5 µM. In a few lines:
(§1)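 Cytotoxicity screen measuring ATP content by luciferase luminescence. Each compound is applied at five concentrations for 48 h at 37 C with 5% CO2.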

Assay [6] relates to Hek293T. The assay is described as above. As to conditions: Gynecologic cancer cell panel viability, ATPlite luminescence, 48 h, control line for the selectivity index; series mostly up to 57.5 µM. In a few lines:
as §1
On the technique in general: ATP-based viability assays read luminescence as a measure of living cells.

Assay [7] deals with JEG-3. The description is as above. To be noted: Gynecologic cancer cell panel viability, ATPlite luminescence, 48 h; series mostly up to 57.5 µM. In a few lines: as §1
Assay [8] has as its target Calcium and integrin-binding protein 1 (Homo sapiens) (UniProt Q99828). Briefly: Primary qHTS for Identification of Calcium Integrin Binding Protein 1 (CIB1) Competitor (AID 1508620).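 Note: GST tagged CIB1 binding a fluorescein labelled alphaIIb integrin peptide tracer; top concentration of the series differs between compounds.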 In a few lines:
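CIB1-GST (1 uM final) and compound incubated 15 min at room temperature before adding FITC-alphaIIb peptide tracer (100 nM final). Competition for binding read by fluorescence polarization (ex 480, em 540) after another 15 min at room temperature.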

A short description of assay [9]: Primary qHTS for inhibitors of nuclear receptor binding SET domain protein 2 (NSD2) in an isogenic RCH-ACV NSD2 p.E1099K mutant (9B) (AID 1645876). Note: potency is the fitted concentration of half-maximal effect; nearly all actives have a fitted effect of over 70% in size.
The nature of assay [10]: Primary qHTS for inhibitors of nuclear receptor binding SET domain protein 2 (NSD2) in an RCH-ACV wild type WT cells (2C) (AID 1645877). Note: potency is the fitted concentration of half-maximal effect; nearly all actives have a fitted effect of over 70% in size.
In assay [11] the target is Glutathione peroxidase 1 (Homo sapiens) (UniProt P07203). Briefly: Primary qHTS Assay for Inhibitors of Recombinant Selenoprotein Glutathione Peroxidase 1 (GPX1) (AID 1845191). Note: nearly all actives have a fitted effect of over 65% in size. In a few lines: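 10 nM GPX1 + cpd, 30 min RT; start w/ 1 mM GSH, 0.5 mM cumene hydroperoxide, 0.5 mM NADPH, 100 nM GR, 0.01% BSA; buffer 50 mM Tris-HCl pH 7.5, 2 mM EDTA, 150 mM NaCl; Fl 340/450, 0 & 15 min.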
Glutathione peroxidase 1 (Homo sapiens), sequence (P07203 whole entry, looked up): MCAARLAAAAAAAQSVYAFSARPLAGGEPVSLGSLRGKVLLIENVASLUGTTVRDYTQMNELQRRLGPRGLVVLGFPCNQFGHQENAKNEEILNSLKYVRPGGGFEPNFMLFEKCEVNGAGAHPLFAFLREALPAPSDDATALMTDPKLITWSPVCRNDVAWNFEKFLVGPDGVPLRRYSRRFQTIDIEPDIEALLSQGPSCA

Assay [12] addresses Phospholipid hydroperoxide glutathione peroxidase GPX4 (Homo sapiens) (UniProt P36969). Briefly: Primary qHTS Assay for Inhibitors of Recombinant Selenoprotein Glutathione Peroxidase 4 (GPX4) (AID 1845192). Note: nearly all actives have a fitted effect of over 65% in size. As to conditions: outcome: dose series up to 50 µM unless noted. Summed up:
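NADPH consumption, followed by fluorescence at 340/450 nm between 0 and 15 min, reports GPX4 activity via coupled glutathione reductase (100 nM). Enzyme 200 nM was pre-exposed to compound 30 min; 0.5 mM cumene hydroperoxide and 1 mM GSH served as substrates.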

Assay [13] is described as follows: Primary redox qHTS assay for identification of artifact compounds. (AID 1845223). In a few lines:
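Amplex Red (25 uM) and HRP (250 mU/mL) in HBSS, with compounds for 15 min, then 250 uM DTT for 30 min, room temperature, dark. Fluorescence 525/598 nm read; normalized to DMSO and 10 uM DA3003; Hill fit.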

Assay [14] concerns C33A. Briefly: Primary qHTS to identify gynecologic anti-cancer compounds using libraries of approved drugs and bioactive compounds (AID 1345084). Note: nearly all actives have a fitted effect of over 55% in size. Note: potency is the fitted concentration of half-maximal effect. As to conditions: Gynecologic cancer cell panel viability, ATPlite luminescence, 48 h; series mostly up to 57.5 µM. In a few lines:
as §1

The subject of assay [15] is HeLa. The description is as above. As to conditions: Gynecologic cancer cell panel viability, ATPlite luminescence, 48 h; series mostly up to 57.5 µM. Summed up:
as §1

Assay [16] concerns Tov-21-G. The assay is described as above. To be noted: Gynecologic cancer cell panel viability, ATPlite luminescence, 48 h; series mostly up to 57.5 µM. In a few lines:
as §1

Assay [17] deals with Tov112D. Described as above. To be noted: Gynecologic cancer cell panel viability, ATPlite luminescence, 48 h; series mostly up to 57.5 µM. Summed up:
as §1

Assay [18] deals with CAOV3. Described as above. To be noted: Gynecologic cancer cell panel viability, ATPlite luminescence, 48 h; series mostly up to 57.5 µM. In a few lines: as §1
Assay [19] concerns Es-2. Described as above. As to conditions: Gynecologic cancer cell panel viability, ATPlite luminescence, 48 h; series mostly up to 57.5 µM. Summed up:
as §1

The test system of assay [20] is OV90. The description is as above. As to conditions: Gynecologic cancer cell panel viability, ATPlite luminescence, 48 h; series mostly up to 57.5 µM. Summed up: as §1

The results in this text go back to PubChem BioAssay (NCATS).

Results filed as inconclusive are left out. Active and inactive are the calls of the source. Calls come from the whole dose curve; as a rule, active = well fitted curve in the direction sought with a large enough effect; inconclusive = small, poorly fitted or top-dose-only effect, or another doubt; inactive = no such curve, though single readings can be large; an effect the other way counts as inactive or inconclusive.

Phospholipid hydroperoxide glutathione peroxidase GPX4 (Homo sapiens), sequence (P36969 whole entry, looked up): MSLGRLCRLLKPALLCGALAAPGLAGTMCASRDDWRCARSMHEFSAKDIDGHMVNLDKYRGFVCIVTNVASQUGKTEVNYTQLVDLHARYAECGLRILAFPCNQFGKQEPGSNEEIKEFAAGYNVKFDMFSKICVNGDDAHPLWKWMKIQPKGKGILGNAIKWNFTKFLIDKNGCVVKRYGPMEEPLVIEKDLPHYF
Calcium and integrin-binding protein 1 (Homo sapiens), sequence (Q99828 whole entry, looked up): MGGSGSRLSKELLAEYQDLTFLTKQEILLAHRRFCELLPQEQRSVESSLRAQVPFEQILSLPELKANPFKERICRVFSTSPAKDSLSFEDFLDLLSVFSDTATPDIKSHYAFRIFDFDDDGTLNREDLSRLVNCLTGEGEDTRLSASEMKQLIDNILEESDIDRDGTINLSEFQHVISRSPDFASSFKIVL

Turning to `O=C(C1=CCN2c3c(cccc31)OC[C@H]2CN1CCOCC1)c1cccc2ccccc12`, the Potency entry in [1], in assay [2], in [3], in [4], in [5] and in [6] was “inactive” in each case. The Potency result in assay [7] is “inactive”.
`CC(C)COc1ccc(CNC(=O)N(Cc2ccc(F)cc2)C2CCN(C)CC2)cc1`: the Potency entry in assay [1], in assay [11], in assay [12], in assay [2], in assay [3] and in assay [4] was “inactive” throughout. Moreover, the Potency entry in [13], in [14], in [15], in [6], in assay [16] and in assay [17] was “inactive” throughout. Also, the outcome in assay [8] was inactive. For the same compound, the values for the Potency in assay [9] and in [10] were 20.5 µM (active) and 18.3 µM (active), respectively.
For `CC(=O)Nc1nc2c(Oc3cc(-c4ccc(C(F)(F)F)cc4)ncn3)cccc2s1`, the Potency in [9] is 6.49 µM (active); in [10] it was 4.09 µM (active); in [16], 22.4 µM (active). In addition, the Potency entry in [11], in assay [2], in [3], in assay [4], in assay [13] and in [14] was “inactive” throughout. Also, the Potency result in assay [7] and in assay [17] was “inactive” each time.
With `CCOc1cc(CNC2CCCC2)cc(Cl)c1OCc1ccc(Cl)cc1`, the Potency result in [1], in assay [11], in assay [12], in assay [2], in assay [3] and in assay [4] was “inactive” throughout. The Potency entry in assay [13] and in assay [7] was “inactive” each time. For the same compound, the outcome in assay [8] was inactive. The results for the Potency in assay [9], in [10] and in assay [18] were 11.5 µM (active), 14.5 µM (active) and 22.4 µM (active), respectively.
As to `COc1ccccc1-c1cc(Nc2cccc(CS(N)(=O)=O)c2)ncn1`, the Potency result in assay [1], in assay [12], in assay [2], in assay [3], in [4] and in assay [13] was “inactive” in each case. For the same compound, the Potency in [9] is 4.09 µM (active); in [10], 2.9 µM (active); in assay [15], 22.4 µM (active); in [6], 20 µM (active).
On to `O=C(/C=C/n1cnc(-c2cc(C(F)(F)F)cc(C(F)(F)F)c2)n1)NNc1cnccn1`, for which the Potency entry in [1], in [11], in [12], in assay [2], in [3] and in assay [4] was “inactive” each time. The Potency result in assay [13], in [14], in assay [5] and in assay [15] was “inactive” each time. Further, the result in assay [8] was inactive. Moreover, the values for the Potency in assay [9] and in [10] were 1.63 µM (active) and 2.05 µM (active), respectively.
With `NC(=Nc1ccc(CCNCc2cccc(Cl)c2)cc1)c1cccs1`, the Potency entry in [1], in assay [11], in assay [12], in assay [2], in assay [3] and in assay [4] was “inactive” each time. For the same compound, the Potency entry in assay [13], in assay [19], in [15], in [6], in assay [16] and in assay [17] was “inactive” in each case. For the same compound, in assay [8], the result was inactive. Further, the Potency in assay [9] and in [10] was 11.5 µM (active) in each case.
In the case of `C[C@@H]1CCNC(=O)c2cc3ccc(C(=O)Nc4nc5ccccc5n4CCCN(C)C)cc3n21`, the Potency result in assay [1], in assay [11], in [12], in assay [2], in assay [3] and in [4] was “inactive” in each case. Besides, the Potency result in assay [13], in [19], in assay [15] and in assay [6] was “inactive” in each case. Moreover, the outcome in assay [8] was inactive. For the same compound, the Potency was 16.3 µM (active) in assay [9] and 25.1 µM (active) in assay [18].
With `N#Cc1cccc(C#N)c1-c1nc2c3ccccc3c3cc(Cl)ccc3c2[nH]1`, the Potency result in assay [1], in assay [12], in [2], in assay [3], in assay [4] and in [18] was “inactive” in each case. Also, the Potency result in [5], in assay [19], in assay [6], in assay [7], in assay [20] and in assay [16] was “inactive” each time. Further, the Potency entry in assay [17] is “inactive”. The outcome in assay [8] was inactive. In addition, the Potency in assay [9] and in assay [10] was 10.3 µM (active) in each case.
In the case of `O=C(O)c1ccc(O)c2ncc(N3CCCN(CCc4cccc5ccccc45)CC3)cc12`, the Potency is 6.31 µM (active) in assay [1], 4.09 µM (active) in [9] and 4.09 µM (active) in assay [10]. Besides, the Potency result in [11], in assay [12], in assay [2], in [4], in assay [18] and in [5] was “inactive” each time. Also, in assay [15], the Potency entry is “inactive”.
With `CN(C)CCCCCCNC(=O)c1cccc(-c2cc(O)c3ncccc3c2)c1`, the Potency entry in [1], in [11], in [12], in assay [2], in assay [4] and in assay [18] was “inactive” throughout. The Potency result in assay [15], in [7] and in assay [20] was “inactive” throughout. Besides, the figures for the Potency in assay [9] and in assay [10] were 11.5 µM (active) and 7.28 µM (active), respectively.
As to `CCCc1c(C(C)C)nc(C(C)C)c([C@@H](C)O)c1-c1ccc(F)cc1O`, the Potency in assay [1] was 14.1 µM (active); in [10], 14.5 µM (active). Also, in assay [8], the result was inactive. Moreover, the Potency entry in assay [11], in assay [12], in assay [2], in assay [3], in assay [4] and in [13] was “inactive” each time. The Potency entry in [5], in [19], in assay [6], in assay [20] and in assay [16] was “inactive” each time.
For `COc1cc2nc(N3CCN(C)CC3)nc(NC3CCN(Cc4ccccc4)CC3)c2cc1OC`, the Potency result in [1], in [11], in assay [2], in assay [3], in assay [4] and in [14] was “inactive” throughout. The Potency result in assay [15] and in assay [6] was “inactive” each time. For the same compound, the outcome in [8] was inactive. The Potency in [9] is 6.49 µM (active); in assay [10], 5.78 µM (active); in assay [20], 22.4 µM (active).
